According to PubChem BioAssay:
Where “and” joins values, the source holds several entries; their conditions need not be identical. Equal entries are not always repeated. Results filed as inconclusive are left out. Calls of active or inactive are those of the source. Unless noted, no cut-off is given here; in the data, nearly all actives have AC50 up to about 26 µM.

What was measured:
[1] = growth inhibition of DIPG glioma cells, dose response, cell-based, SU-DIPG-XVII, MIPE5.0, CellTiter-Glo, qHTS (AID 1347060); conditions: SU-DIPG-XVII viability, CellTiter-Glo ATP luminescence;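 note: cells exposed to compound for 48 hours before viability readout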
[2] = growth inhibition of DIPG glioma cells, dose response, cell-based, SU-DIPG-XIII, MIPE4.0, CellTiter-Glo, qHTS (AID 1347061; cut-off not given, nearly all actives have AC50 up to about 37 µM;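 note: cells exposed to compound for 48 hours before readout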); conditions: SU-DIPG-XIII viability, CellTiter-Glo ATP luminescence
[3] = growth inhibition of DIPG glioma cells, dose response, cell-based, JHH-DIPG-1, MIPE4.0, CellTiter-Glo, qHTS (AID 1347062; cut-off not given, nearly all actives have AC50 up to about 27 µM;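 note: cells exposed to compound for two days before readout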); conditions: JHH-DIPG-1 viability, CellTiter-Glo ATP luminescence
[4] = growth inhibition of DIPG glioma cells, dose response, cell-based, SU-DIPG-IV, MIPE4.0, CellTiter-Glo, qHTS (AID 1347063; cut-off not given, nearly all actives have AC50 up to about 30 µM;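 note: compound exposure lasted 48 hours before the viability readout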); conditions: SU-DIPG-IV viability, CellTiter-Glo ATP luminescence
[5] = growth inhibition of DIPG glioma cells, dose response, cell-based, SU-DIPG-XIII, MIPE5.0, CellTiter-Glo, qHTS (AID 1347064; cut-off not given, nearly all actives have AC50 up to about 23 µM;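 note: cells exposed to compound for 48 hours before the viability read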); conditions: SU-DIPG-XIII viability, CellTiter-Glo ATP luminescence
[6] = viability loss in pontine glioma line – cell-based, SU-DIPG-XXV, MIPE5.0, CellTiter-Glo, qHTS, dose response (AID 1347065); conditions: CellTiter-Glo ATP luminescence;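 note: cells exposed to compound for 48 hours before ATP readout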
[7] = SU-DIPG-VI glioma cell viability, MIPE4.0 library, CellTiter-Glo luminescence, qHTS (AID 1347066; cut-off not given, nearly all actives have AC50 up to about 30 µM;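 note: cells exposed to compound for 48 hours before readout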); conditions: CellTiter-Glo ATP luminescence
[8] = JHH-DIPG-1 glioma cell viability, MIPE5.0 library, CellTiter-Glo luminescence, qHTS (AID 1347067); conditions: JHH-DIPG-1 glioma viability, CellTiter-Glo ATP luminescence;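 note: cells exposed to compound for 48 hours before readout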
[9] = SU-DIPG-XXV glioma cell viability, MIPE5.0 library, qHTS (AID 1347068; cut-off not given, nearly all actives have IC50 up to about 30 µM;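 note: cells exposed to compound for 48 hours before viability readout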)
[10] = sensitizers of A549 cells to miR-34 induction, primary screen, imaging, A549 dox-inducible miR-34, nuclei and caspase counts (AID 1347080;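 active = compounds whose cell count with miR-34 switched on is under 0.7 times the count with it off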); conditions: A549 miR-34 inducible, Hoechst nuclei count, 48 h
[11] = survival rescue of mitochondrial mutant cells in low glucose, primary screen, MELAS cybrids, Rieske KO mouse fibroblasts, CellTiter-Glo (AID 1508586;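 active = mean z-score across replicates of 1.96 or higher in either the MELAS or the Rieske mutant cell line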;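 note: z relative to plate mean and SD of compound and empty wells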)
[12] = LFS_MB_P medulloblastoma growth inhibition, cell-based, chromothripsis tumors, cisplatin or BGB combos (AID 1671449; in the data active = inhibition above about 80%;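 note: cells exposed for 96 hours; 0% = vehicle DMSO and 100% = killing by high DMSO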); conditions: LFS_MB_P medulloblastoma cells
[13] = HDN33 neuroblastoma growth inhibition, cell-based, chromothripsis tumors, cisplatin or BGB combos (AID 1671450; in the data active = inhibition above about 80%;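 note: cells exposed to compound for four days; 0% = vehicle DMSO and 100% = cell killing by high DMSO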); conditions: HDN33 neuroblastoma cells, stronger effect = higher value
[14] = ICB984 medulloblastoma cell growth inhibition, synergistic combos for chromothripsis tumors, cisplatin or BGB combos (AID 1671451; call rule not given here;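 note: cells exposed for 96 hours before readout; 0% = vehicle DMSO and 100% = killing by high DMSO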); conditions: ICB984 medulloblastoma cells, drug combinations, stronger effect = higher value
[15] = HTB85 osteosarcoma cell growth inhibition, synergistic combos for chromothripsis tumors, BGB or cisplatin IC20 combos (AID 1671453; in the data active = inhibition above about 80%;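 note: cells exposed for 96 hours before readout; 0% = vehicle DMSO and 100% = high DMSO killing control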); conditions: HTB85 osteosarcoma cells, drug combinations, stronger effect = higher value
[16] = MDA-MB-436 breast carcinoma cell growth inhibition, synergistic combos for chromothripsis tumors, BGB or cisplatin combos (AID 1671458; call rule not given here;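 note: cells exposed for 96 hours; 0% = vehicle DMSO and 100% = killing by high DMSO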); conditions: MDA-MB-436 breast carcinoma growth inhibition, drug combinations, stronger effect = higher value
[17] = growth inhibition of BT084 medulloblastoma cells, cell-based, ICGC_MB145, cisplatin and BGB IC40 combos (AID 1671461; in the data active = inhibition above about 80%;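 note: cells exposed to drugs for 96 hours; 0% = vehicle DMSO and 100% = high DMSO full killing control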); conditions: drug combinations, stronger effect = higher value
[18] = growth inhibition of RCMB18 medulloblastoma cells, cell-based, cisplatin and BGB IC40 combos (AID 1671462; in the data active = inhibition above about 80%;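 note: cells exposed to compound for four days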); conditions: stronger effect = higher value
[19] = stronger effect = lower value, cell number ratio, induced over uninduced
[20] = measured here: relative caspase fold change +Dox/-Dox
[21] = measured here: total cells with miR-34 induction, stronger effect = lower value
[22] = measured here: total cells without miR-34 induction
[23] = MELAS cybrid survival, CellTiter-Glo 48 h, stronger effect = higher value
[24] = Rieske KO mouse fibroblast survival, CellTiter-Glo 72 h

Q: Which AC50 [1] does the source give for Nc1ncnc2c1c(-c1cnc3[nH]ccc3c1)nn2C1CCCC1 here?
A: The AC50 was 0.934 µM (active).

Q: What about the AC50 [2] of the same compound?
A: The AC50 was 3.72 µM (active).

Q: And the AC50 [3]?
A: Its AC50 is 6.62 µM (active).

Q: What about the AC50 [4] of the same compound?
A: Its AC50 is 0.296 µM (active).

Q: And the AC50 [5]?
A: The AC50 was 1.32 µM (active).

Q: What about the AC50 [6] of the same compound?
A: Its AC50 is 0.661 µM (active).

Q: What about the AC50 [7] of the same compound?
A: Its AC50 is 4.69 µM (active).

Q: What about the AC50 [8] of the same compound?
A: Its AC50 is 1.66 µM (active).

Q: And the IC50 [9]?
A: The IC50 was 1.66 µM (active).

Q: What about the fold change [10, 19] of the same compound?
A: Its fold change is 0.933 (inactive).

Q: And the fold change [10, 20]?
A: The fold change was 0.447.

Q: And the cell count [10, 21]?
A: The cell count was 1360.

Q: And the cell count [10, 22]?
A: The cell count was 1460.

Q: And the z-score [11, 23]?
A: Its z-score is 2.61 (active).

Q: And the z-score [11, 24]?
A: Its z-score is -3.58.

Q: And the inhibition ([12]; at 0.5 µM, stronger effect = higher value)?
A: The inhibition was -21.6% (inactive).

Q: What about the inhibition ([12]; measured here: combination with BGB IC20, at 0.005 µM) of the same compound?
A: The inhibition was -12.8%.

Q: What about the inhibition ([12]; measured here: combination with BGB IC40, at 0.005 µM) of the same compound?
A: Its inhibition is -34.4%.

Q: And the inhibition ([12]; measured here: combination with BGB IC40, at 0.05 µM)?
A: Its inhibition is -33.1%.

Q: And the inhibition ([12]; measured here: combination with cisplatin, at 0.5 µM, stronger effect = higher value)?
A: Its inhibition is -37.9%.

Q: What about the inhibition ([12]; measured here: combination with cisplatin, at 5 µM, stronger effect = higher value) of the same compound?
A: Its inhibition is 101%.

Q: And the inhibition ([13]; BGB combo, at 5 µM)?
A: Its inhibition is 93.7%.

Q: What about the inhibition ([13]; at 0.5 µM) of the same compound?
A: Its inhibition is 34.8% (inactive).

Q: And the inhibition ([13]; cisplatin combo, at 5 µM)?
A: Its inhibition is 89.8%.

Q: What about the inhibition ([13]; measured here: with BGB IC20 combination, at 0.5 µM) of the same compound?
A: The inhibition was 27.9%.

Q: And the inhibition ([13]; measured here: with cisplatin IC20 combination, at 0.5 µM)?
A: Its inhibition is 38.9%.

Q: And the inhibition ([13]; single agent, at 5 µM)?
A: The inhibition was 94.1%.

Q: And the inhibition ([14]; BGB IC20 combo, at 0.005 µM)?
A: Its inhibition is 3.47%.

Q: And the inhibition ([14]; BGB IC40 combo, at 0.005 µM)?
A: The inhibition was 0.136%.

Q: What about the inhibition ([14]; BGB IC40 combo, at 0.05 µM) of the same compound?
A: The inhibition was 75.2%.

Q: What about the inhibition ([14]; at 0.5 µM) of the same compound?
A: Its inhibition is -26.8% (inactive).

Q: What about the inhibition ([14]; cisplatin combo, at 0.05 µM) of the same compound?
A: Its inhibition is 74.3%.

Q: And the inhibition ([14]; cisplatin combo, at 0.5 µM)?
A: The inhibition was -46.2%.

Q: And the inhibition ([14]; cisplatin combo, at 5 µM)?
A: The inhibition was -4.06%.

Q: And the inhibition ([14]; measured here: 5 uM single agent, at 5 µM)?
A: The inhibition was -4.21%.

Q: And the inhibition ([15]; at 0.5 µM)?
A: The inhibition was 49.5% (inactive).

Q: And the inhibition ([15]; measured here: with BGB IC20, at 0.5 µM)?
A: Its inhibition is 55.4%.

Q: And the inhibition ([15]; measured here: with BGB IC20, at 5 µM)?
A: Its inhibition is 97.6%.

Q: What about the inhibition ([15]; measured here: with cisplatin IC20, at 0.5 µM) of the same compound?
A: The inhibition was 38.8%.

Q: And the inhibition ([15]; measured here: with cisplatin IC20, at 5 µM)?
A: Its inhibition is 94.1%.

Q: What about the inhibition ([15]; single agent, at 5 µM) of the same compound?
A: The inhibition was 95.9%.

Q: And the inhibition ([16]; at 0.5 µM)?
A: The inhibition was -11.6% (inactive).

Q: And the inhibition ([16]; measured here: BGB combination, at 0.5 µM)?
A: Its inhibition is 0.573%.

Q: And the inhibition ([16]; measured here: BGB combination, at 5 µM)?
A: The inhibition was 42.9%.

Q: What about the inhibition ([16]; measured here: cisplatin combination, at 0.5 µM) of the same compound?
A: The inhibition was -39.3%.

Q: What about the inhibition ([16]; measured here: cisplatin combination, at 5 µM) of the same compound?
A: The inhibition was 36.2%.

Q: And the inhibition ([17]; at 0.5 µM)?
A: Its inhibition is 26.7% (inactive).

Q: And the inhibition ([17]; cisplatin combination, at 0.5 µM)?
A: The inhibition was 42.3%.

Q: What about the inhibition ([17]; cisplatin combination, at 5 µM) of the same compound?
A: The inhibition was 38.7%.

Q: And the inhibition ([17]; measured here: BGB IC40 combination 0.05 uM, at 0.05 µM)?
A: Its inhibition is -23%.

Q: And the inhibition ([17]; single agent, at 5 µM)?
A: The inhibition was 59.1%.

Q: And the inhibition ([18]; at 0.5 µM)?
A: The inhibition was 1.21% (inactive).

Q: And the inhibition ([18]; cisplatin combo, at 5 µM)?
A: Its inhibition is 73.6%.

Q: And the inhibition ([18]; measured here: BGB IC40 combination, at 0.05 µM)?
A: Its inhibition is -7.03%.

Q: And the inhibition ([18]; measured here: combination with cisplatin, at 0.5 µM)?
A: Its inhibition is -23.9%.

Q: And the inhibition ([18]; single agent, at 5 µM)?
A: The inhibition was 64.6%.

Q: For C=C1C(=O)O[C@@H]2[C@H]3O[C@]3(C)CC/C=C(\C)CC[C@@H]12, which AC50 [1] is on record?
A: The AC50 was 9.34 µM (active).

Q: And the AC50 [2]?
A: Its AC50 is 16.6 µM (active).

Q: And the AC50 [3]?
A: Its AC50 is 14.8 µM (active).

Q: And the AC50 [4]?
A: The AC50 was 7.43 µM (active).

Q: And the AC50 [5]?
A: The AC50 was 4.68 µM (active).

Q: What about the AC50 [6] of the same compound?
A: Its AC50 is 7.42 µM (active).

Q: And the AC50 [7]?
A: The AC50 was 3.72 µM (active).

Q: And the AC50 [8]?
A: The AC50 was 6.61 µM (active).

Q: And the IC50 [9]?
A: Its IC50 is 16.6 µM (active).

Q: What about the fold change [10, 19] of the same compound?
A: The fold change was 0.927 (inactive) and 0.781 (inactive).

Q: What about the fold change [10, 20] of the same compound?
A: Its fold change is 1.09 and 1.49.

Q: And the cell count [10, 21]?
A: Its cell count is 4920 and 316.

Q: What about the cell count [10, 22] of the same compound?
A: Its cell count is 5310 and 404.

Q: And the z-score [11, 23]?
A: The z-score was 2.28 (active).

Q: And the z-score [11, 24]?
A: Its z-score is -0.174.

Q: Which AC50 [1] does the source give for CCOC(=O)N1CCN(/[N+]([O-])=N/Oc2ccc([N+](=O)[O-])cc2[N+](=O)[O-])CC1 here?
A: The AC50 was 16.6 µM (active).

Q: What about the outcome [2] of the same compound?
A: Its outcome is “inactive”.

Q: What about the AC50 [3] of the same compound?
A: The AC50 was 5.9 µM (active).

Q: And the AC50 [4]?
A: The AC50 was 4.18 µM (active).

Q: And the AC50 [5]?
A: Its AC50 is 4.17 µM (active).

Q: What about the AC50 [6] of the same compound?
A: The AC50 was 3.32 µM (active).

Q: What about the AC50 [7] of the same compound?
A: Its AC50 is 10.5 µM (active).

Q: And the AC50 [8]?
A: Its AC50 is 4.17 µM (active).

Q: And the IC50 [9]?
A: The IC50 was 23.5 µM (active).

Q: What about the fold change [10, 19] of the same compound?
A: The fold change was 1.15 (inactive).

Q: And the fold change [10, 20]?
A: The fold change was 1.4.

Q: What about the cell count [10, 21] of the same compound?
A: The cell count was 2110.

Q: And the cell count [10, 22]?
A: The cell count was 1840.
